The structures appear in SMILES notation. The whole screen tested about 410,000 compounds, of which about 2,400 (0.59%) were called active. Cut-off read from the data, not from the text of the source: active = max activation above about 30%; inactive = the rest. The full list was thinned out, with actives kept by preference.

The assay deals with D(3) dopamine receptor (Homo sapiens) (UniProt P35462). In words: qHTS of D3 Dopamine Receptor Agonist: qHTS. Note: 0% is about no effect. Conditions: D3R DiscoveRx beta-arrestin cells, luminescence, 90 min; stronger effect = higher value. An outline of the steps: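 Agonist-mode cell screen: cells plated at 1500/well and incubated overnight at 37 °C, then exposed to library compounds for 90 min at 37 °C. Detection reagent was added for 30–60 min at room temperature, and luminescence was read.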
Chain of D(3) dopamine receptor (Homo sapiens) (P35462 whole entry, looked up): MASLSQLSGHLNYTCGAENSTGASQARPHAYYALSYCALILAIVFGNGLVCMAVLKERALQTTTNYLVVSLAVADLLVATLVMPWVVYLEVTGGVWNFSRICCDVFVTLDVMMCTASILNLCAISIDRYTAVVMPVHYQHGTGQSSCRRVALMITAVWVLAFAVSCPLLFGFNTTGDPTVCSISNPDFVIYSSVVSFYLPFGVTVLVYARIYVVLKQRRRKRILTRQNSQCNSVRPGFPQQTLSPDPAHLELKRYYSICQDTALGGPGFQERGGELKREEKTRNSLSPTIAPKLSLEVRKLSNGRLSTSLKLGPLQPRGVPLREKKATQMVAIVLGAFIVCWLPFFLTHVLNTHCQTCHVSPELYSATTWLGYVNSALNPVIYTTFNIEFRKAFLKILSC
In general terms: qHTS replaces the single test concentration by a dilution series.
As for `Oc1ccccc1-c1nc2ccc(Cl)cn2c1Nc1ccc2c(c1)OCCO2`, the max activation is -2.82% (inactive). In the case of `O=C(CSc1nccn1-c1ccc(F)cc1)Nc1cccc2ccccc12`, the max activation is 7.68% (inactive). As for `CCOCCc1nn2c(=O)cc(COC(=O)CNC(=O)c3ccc(C(C)(C)C)cc3)nc2s1`, the max activation was 6.28% (inactive).

In the case of `Cc1ccc(C)c(N2C(=O)N(Cc3c(F)cccc3Cl)c3ccccc3S2(=O)=O)c1`, the max activation is 64.6% (active).

For `CCOc1ccc(CNC(=O)C2CCN(c3nnc(-n4cccc4CNc4ccc(C)cc4)s3)CC2)cc1OC`, the max activation was 1.82% (inactive). With `Cc1ccc(CNC(=O)[C@@H](NC(=O)Cc2ccccc2)C(C)C)cc1` the figure was -1.46% (inactive); with `Cc1ccc(-n2nc(CO)c(C(=O)NCCc3ccccc3)n2)cc1`, 1.72% (inactive). In the case of `COc1cc(OC)cc(C(=O)NCC(=O)OCc2csc(-c3ccccc3)n2)c1` it was -7.01% (inactive); in that of `Cc1onc(-c2ccc(F)cc2F)c1C(=O)Nc1cccc(C(F)(F)F)c1`, -14.1% (inactive); in that of `CC(C)(C)OC(=O)N1CCN(C(=O)c2[nH]c(C(F)(F)F)nc2-c2ccccc2)CC1`, -1.11% (inactive).

`O=C1c2ccccc2S(=O)(=O)N1Cc1c(F)cccc1Cl`: the max activation was -0.264% (inactive).

For the compound `O=P(O)(O)OC[C@H](O)CO`, the max activation is -12.8% (inactive). With `COc1ccc(NC(C)=O)cc1NC(=O)CN1CCN(C2c3ccccc3-c3ccccc32)CC1` the figure was 46.6% (active); with `O=C(CSc1nc(O)c(Cc2ccccc2)c(=O)[nH]1)Nc1nc2c(s1)CCCC2`, 3.59% (inactive).

In the case of `Cc1cccc(NC(=O)N2CCC(CN3CCc4ccccc4C3)CC2)c1C`, the max activation is -18.9% (inactive). In the case of `COc1ccc(/C=C/C(=O)c2cc(Br)ccc(=O)c2O)cc1` it was -1.59% (inactive); in that of `COC(=O)c1ccc(NC(=O)c2ccccc2NS(=O)(=O)c2ccccc2)cc1`, 34.2% (active). In the case of `CN(C)CCCSc1ccccc1NC(=O)/C=C/c1ccccc1` it was -15.8% (inactive); in that of `Cc1cc(/C=C2/SC(=O)N(CC(=O)OC(C)C)C2=O)c(C)n1C`, 30.2% (active).

Turning to `CO[C@]1(NC(=O)CSC(F)F)C(=O)N2C(C(=O)O)=C(CSc3nnnn3CCO)CO[C@H]21`, the max activation was 4.38% (inactive). With `O=C(CN1CCN(c2ncccn2)CC1)Nc1ccccc1C(F)(F)F` the figure was 5.01% (inactive); with `COc1ccc2cc(C3=CC(=O)C[C@H](c4ccc5c(c4)OCO5)C3)ccc2c1`, 38.7% (active); with `O=C(O)CCCCC(=O)O`, 2.29% (inactive).

With `O=C1CSc2ccc(S(=O)(=O)NCc3ccccc3)cc2N1`, the max activation is -4.53% (inactive). For `CSc1ccc(CCNC(=O)C2CCN(c3nnc(-n4cccc4)s3)CC2)cc1`, the max activation is -2.44% (inactive).

Consider `CCOC(=O)c1cnc(SCc2nc(N)nc(Nc3ccc(OC)cc3)n2)nc1N`, for which the max activation is 2.44% (inactive).

On to `COc1cccc(C2=CC(=O)C[C@H](c3ccc(OC)c(OC)c3)C2)c1`, for which the max activation was -0.655% (inactive). `COc1ccc(C2(C#N)CCC(C(=O)O)CC2)cc1OC1CCCC1` (stereo not given): the max activation was -0.732% (inactive). As for `Cc1ccc(NC(=O)c2nc(S(=O)(=O)Cc3cccc(C)c3)ncc2Cl)cc1`, the max activation was -23.7% (inactive).

Regarding `CC(=O)Nc1ccc(NC(=O)C2CCCN(S(=O)(=O)c3ccc4c(c3)CCCC(=O)N4)C2)cc1` (stereo not given), the max activation is 6.84% (inactive). Consider `CCOc1cccc2sc(N3CCN(C(=O)C4CC4)CC3)nc12`, for which the max activation is -4.91% (inactive). As for `NC(=O)C1CCN(C(=O)COc2ccc3c4c(c(=O)oc3c2)CCC4)CC1`, the max activation is -9.64% (inactive). In the case of `NS(=O)(=O)c1ccc(NC(=O)/C=C/c2ccccc2Cl)cc1` it was 2.71% (inactive); in that of `CCCCC(NS(=O)(=O)c1ccc(C)cc1)C(=O)Oc1ccc2c3c(c(=O)oc2c1)CCC3` (stereo not given), 51.9% (active); in that of `Cc1cccc(NC(=O)Cn2c(=O)n(CCC(C)C)c(=O)c3cccnc32)c1`, -14.3% (inactive). As for `COc1ccccc1CNS(=O)(=O)c1cc(Br)cc2c1N(C(C)=O)C(C)C2` (stereo not given), the max activation was -15.9% (inactive).

Consider `CCCN(CCc1ccccc1)C1CCc2c(O)cccc2C1` (stereo not given), for which the max activation is 110% (active). In the case of `COC(=O)c1c(NC(=O)C(C)Oc2ccc(Cl)c(C)c2)sc(C)c1C` (stereo not given) it was -8.23% (inactive). In the case of `COC(=O)c1ccccc1NC(=O)c1cnn(-c2ccc(F)cc2)c1-n1cccc1` it was -7.92% (inactive); in that of `C[C@H](NC(=O)c1nc[nH]c1C(=O)N[C@@H](C)C(=O)OC(C)(C)C)C(=O)OC(C)(C)C`, -3.39% (inactive). Regarding `CNC(=O)c1[nH]cnc1C(=O)N[C@@H](CC(C)C)C(=O)OCc1ccccc1`, the max activation was 15.1% (inactive). With `COc1ccc(-n2nnc(-c3nsc(NC(=O)c4ccc(C)c(C)c4)n3)c2C)cc1Cl` the figure was 41.8% (active). Take `Cc1ccccc1Nc1nn2c(=O)c3ccc(C(=O)NCCc4ccc(Cl)cc4)cc3nc2s1`: the max activation was 4.22% (inactive). `CC(=O)NC(=O)c1ccccc1O`: the max activation is -11.8% (inactive). With `COc1ccc(S(=O)(=O)NCc2cccn2Cc2cccc(C)c2)cc1Cl` the figure was -14.5% (inactive); with `Cc1cccc(OCC(O)CN2CCN(CCN3C(=O)c4cccc5cccc(c45)C3=O)CC2)c1C` (stereo not given), -7.59% (inactive); with `CCCn1c(NCc2ccc(N(CC)CC)cc2)nc2ccccc21`, -7.25% (inactive). Take `CCOc1ccc(NS(=O)(=O)c2ccc(N)cc2)nn1`: the max activation was -7.97% (inactive). Regarding `CC(C)(C)C(=O)OCc1nc(-c2ccc(O)c(O)c2)cs1`, the max activation was 117% (active). With `COc1cccc(CNC(=O)CCc2nc(-c3ccc(C)cc3)no2)c1` the figure was -0.491% (inactive). For `O=C(CN1CCN(c2ccccn2)CC1)NCc1cccs1`, the max activation is -2.33% (inactive). For the compound `COc1cc(Nc2nc(-c3ccc(OC)c(OC)c3)nc3ccccc23)cc(OC)c1`, the max activation was -6.69% (inactive).

In the case of `CCC1(C)CC(=O)NC1=O` (stereo not given), the max activation was -5.68% (inactive). With `Cc1ccc(-c2nn(-c3ccccc3)cc2/C=C/C(=O)Nc2cccc(S(N)(=O)=O)c2)cc1` the figure was 38.3% (active).

As to `COC(=O)C1[C@H]2SC(C)(C)C(C(=O)OC)N2C(=O)N1Cc1nc2ccccc2s1` (stereo not given in full), the max activation is 37.5% (active).

The values are drawn from PubChem BioAssay AID652048 (National Center for Advancing Translational Sciences (NCATS), 2013).
